# From PubChem BioAssay (NCATS)
# “And” between values parts separate entries of the source, which are not always exact repeats. Equal values may be shown once. Results filed as inconclusive are left out. Entries that show only a call come without a potency. The source made the active and inactive calls. Unless noted, the call rests on the fitted dose curve; in most records, active means well fitted curve in the direction sought with a large enough effect; inconclusive means small, poorly fitted or top-dose-only effect, or another doubt; inactive means no such curve, though single readings can be large; an effect the other way counts as inactive or inconclusive.
# What was measured:
# [1] = qHTS profiling of the MIPE4 collection as inhibitors of Plasmodium falciparum (3D7) proliferation (AID 743344; call rule not given here); details: P. falciparum 3D7 in erythrocytes, SYBR Green DNA fluorescence, 72 h; at 28.5 µM
# Procedure, shortened: (§1)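 Parasite DNA was quantified by SYBR Green I fluorescence (ex 485, em 535 nm) after overnight lysis in saponin/Triton buffer at room temperature. Cultures at 0.3% parasitemia and 2.5% hematocrit were first exposed to compound for 72 h at 37 C; signals were normalised to artemisinin (0.29 uM) and vehicle wells.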
# [2] = qHTS profiling of the MIPE4 collection as inhibitors of Plasmodium falciparum (DD2) proliferation (AID 743345; call rule not given here); details: P. falciparum Dd2 in erythrocytes, SYBR Green DNA, 72 h; at 28.5 µM
# Procedure, shortened: as §1
# [3] = qHTS profiling of the MIPE4 collection as inhibitors of Plasmodium falciparum (DD2) proliferation (Rep 2) (AID 743346; call rule not given here); details: P. falciparum Dd2 in erythrocytes, SYBR Green DNA, 72 h; at 28.5 µM
# Procedure, shortened: as §1
# [4] = qHTS profiling of the MIPE4 collection as inhibitors of Plasmodium falciparum (HB3) proliferation (AID 743347; call rule not given here); details: P. falciparum HB3 in erythrocytes, SYBR Green DNA, 72 h; at 28.5 µM
# Procedure, shortened: as §1
# [5] = qHTS assay to identify small molecule inhibitors of chordoma cells - UCH-1 (AID 1259355); further: nearly all actives have a fitted effect of over 55% in size; further: potency means the concentration at half of the fitted maximal effect
# Procedure, shortened: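 A 48hr growth-inhibition format: each drug tested at 15 concentrations together with added auranofin, camptothecin, doxorubicin, rubitecan and topotecan, with cell viability quantified as CellTiter-Glo luminescence.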
# [6] = qHTS assay to identify small molecule inhibitors of chordoma cells - UCH-2 (AID 1259356)
# [7] = P-glycoprotein substrates identified in KB-8-5-11 adenocarcinoma cell line, qHTS therapeutic library screen (AID 1346987); details: outcome: dose series up to 44.5 µM unless noted; further: nearly all actives have a fitted effect of over 65% in size
# Procedure, shortened: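 Luminescence from CellTiter-Glo, read 5 min after addition, quantified survival of KB-8-5-11 (P-gp-overexpressing) cells exposed to compounds for 72 h. AC50 was derived from concentration-response curves.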
# [8] = qHTS Assay for Identifying Gametocytocidal Compounds (AID 743244); further: potency means the concentration at half of the fitted maximal effect;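 on max response: actives lower the fluorescent signal which means gametocytes are killed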; details: P. falciparum 3D7 stage III-V gametocytes, alamarBlue, 72 h; max response: stronger effect = lower value
# Procedure, shortened: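 Stage III–V gametocytes of P. falciparum 3D7 were seeded at 20,000 cells/well onto pre-dispensed compounds. After 72 h, 37 °C, 5% CO2, alamarBlue was added for another 24 h.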
# [9] = qHTS profiling for inhibitors of Plasmodium falciparum (3D7) proliferation (AID 743322; call rule not given here;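 further: infected erythrocytes exposed to compound for 72 h before lysis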); details: P. falciparum 3D7 proliferation; at 28.7 µM (top of the series) unless noted
# Procedure, shortened: as §1
# [10] = qHTS profiling for inhibitors of Plasmodium falciparum (DD2) proliferation (AID 743323; call rule not given here); details: lower = more inhibition; at 28.7 µM (top of the series) unless noted
# Procedure, shortened: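 Parasite proliferation measured via DNA-dye fluorescence, as uninfected erythrocytes lack DNA. Cultures at 0.3% parasitemia and 2.5% hematocrit incubated 72 h with compound; signal scaled between vehicle and 0.29 uM artemisinin wells.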
# [11] = qHTS profiling for inhibitors of Plasmodium falciparum (HB3) proliferation (AID 743324); details: Plasmodium falciparum HB3 blood-stage proliferation; at 28.7 µM (top of the series) unless noted
# Procedure, shortened: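 SYBR Green fluorescence (485 ex/535 em) of lysed cultures, incubated overnight at room temperature in the dark, quantifies parasite DNA. Infected erythrocytes at 0.3% parasitemia and 2.5% hematocrit were exposed 72 h; values normalized to DMSO and 0.29 uM artemisinin controls.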
# [12] = qHTS assay for small molecule agonists of the antioxidant response element (ARE) signaling pathway measured by Nrf2-dependant transcriptional activity - cell viability counter screen (AID 720653; active means well fitted curve in the direction sought with a large enough effect in the repeat runs; an effect the other way counts as inactive or inconclusive); details: ARE-bla HepG2 viability, CellTiter-Glo ATP luminescence, 16 h; stronger effect = lower value
# Procedure, shortened: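 ARE-bla HepG2 cells (2,000/well) rested 5 hrs at 37C/5% CO2, then exposed to compounds in DMSO for 16 hrs. Viability was read in the same wells as intracellular ATP by luminescence, 30 min at room temperature after reagent addition.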
# [13] = qHTS assay for cell viability of HEK293 cells (AID 743288); details: ATP luminescence (CellTiter-Glo), 18 h; max response: stronger effect = lower value; further: nearly all actives have a fitted effect of over 50% in size
# Procedure, shortened: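 Readout is luciferase-coupled ATP content (CellTiter-Glo luminescence, 30 min room temperature) as a measure of metabolically competent cells. Parental HEK293 cells were plated 5 h or more before compound addition, then treated 18 h at 37 C.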
# [14] = qHTS assay for cell viability of the p53RE-bla HCT-116 cell line (AID 743292); further: nearly all actives have a fitted effect of over 55% in size
# Procedure, shortened: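 CellSensor p53RE-bla HCT-116 cells (4,000/well) pre-incubated 5 h at 37 C, then exposed to compounds in DMSO for 16 h at 37 C. Viability read as ATP content by CellTiter-Glo luminescence after 30 min at room temperature.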
smiles,measurement,setting,value
O=C(O)[C@H]1C(=CCO)O[C@H]2CC(=O)N12,"parasite growth, % of DMSO control",[1],93.2%
same,"parasite growth remaining, % of DMSO control (lower = more inhibition)",[2],103%
same,"parasite growth, % of control (lower = inhibition)",[3],115%
same,"growth, % of control",[4],93.1%
same,Potency,[5],inactive
same,Potency,[6],inactive
same,Potency,[7],inactive
CC[C@H]1OC(=O)[C@H](C)[C@@H](O[C@H]2C[C@@](C)(OC)[C@@H](O)[C@H](C)O2)C(C)[C@@H](O[C@@H]2O[C@H](C)C[C@H](N(C)C)[C@@H]2O)[C@](C)(OC)C[C@@H](C)C(=O)[C@H](C)[C@@H](O)[C@]1(C)O (stereo partly drawn),"parasite growth, % of DMSO control",[1],19.7%
same,"parasite growth remaining, % of DMSO control (lower = more inhibition)",[2],35.4%
same,"parasite growth, % of control (lower = inhibition)",[3],38.9%
same,"growth, % of control",[4],37.4%
same,Potency,[5],inactive
same,Potency,[6],inactive
same,Potency,[7],inactive
CCCCCCCCCCCCCCCCOCCOCCOCCOCCOCCOCCOCCOCCOCCOCCOCCOCCOCCOCCOCCOCCOCCOCCOCCOCCO,max response,[8],-3.08% (inactive)
same,Potency,[5],35.5 µM (active)
same,Potency,[6],inactive
CN[C@@H]1[C@H](O[C@H]2[C@H](O[C@H]3[C@H](O)[C@@H](O)[C@H](N=C(N)N)[C@@H](O)[C@@H]3N=C(N)N)O[C@@H](C)[C@]2(O)CO)O[C@@H](CO)[C@H](O)[C@H]1O,max response,[8],8.75% (inactive)
same,Potency,[5],inactive
same,Potency,[6],inactive
COC(=O)[C@H]1[C@H]2C[C@@H]3c4[nH]c5cc(OC)ccc5c4CCN3C[C@H]2C[C@H](OC)[C@@H]1OC,max response,[8],15% (inactive)
same,Potency,[5],inactive
same,Potency,[6],inactive
CC(C)N1CCN(c2ccc(OC[C@H]3CO[C@](Cn4cncn4)(c4ccc(Cl)cc4Cl)O3)cc2)CC1,max response,[8],3.43% (inactive)
same,Potency,[5],inactive
same,Potency,[6],inactive
O=C1c2ccccc2C(=O)c2c1ccc(O)c2O,max response,[8],2.07% (inactive)
same,Potency,[5],inactive
same,Potency,[6],inactive
O=C(O)CCC(=O)c1ccc(-c2ccccc2)cc1,max response,[8],1.84% (inactive)
same,Potency,[5],inactive
same,Potency,[6],inactive
C[C@H](CCCC(C)(C)O)[C@H]1CC[C@H]2[C@@H]3CC=C4C[C@@H](O)CC[C@]4(C)[C@H]3CC[C@]12C,max response,[8],-7.2% (inactive)
same,Potency,[5],inactive
same,Potency,[6],inactive
C=Cc1c(C)c2cc3nc(cc4[nH]c(cc5nc(cc1[nH]2)C(C)=C5CCC(=O)OC)c(CCC(=O)O)c4C)[C@@]1(C)C3=CC=C(C(=O)OC)[C@H]1C(=O)OC,remaining parasite growth % (stronger effect = lower value),[9],-0.398% [at 9.63 µM]
same,"activity, percent of control",[10],0.912% [at 9.63 µM]
same,"remaining proliferation (% of control), lower = more inhibition",[11],0.279% [at 9.63 µM]
same,Potency,[5],inactive
same,Potency,[6],inactive
same,Potency,[7],inactive
c1ccc2cc(C3=NCCN3)ccc2c1,max response,[8],5.29% (inactive)
same,Potency,[5],inactive
same,Potency,[6],inactive
same,Potency,[7],inactive
C=C1C(CCl)(CCl)C2(Cl)C(Cl)C(Cl)C1(Cl)C2(Cl)Cl (stereo not drawn),max response,[8],-0.376% (inactive)
same,Potency,[5],inactive
same,Potency,[6],inactive
CO[C@H]1O[C@@H]2O[C@@]3(C)CC[C@H]4[C@H](C)CC[C@@H]([C@H]1C)[C@@]24OO3,Potency,[8],0.0833 µM (active)
same,remaining parasite growth % (stronger effect = lower value),[9],-0.372% [at 57.5 µM]
same,"activity, percent of control",[10],-0.375% [at 57.5 µM]
same,"remaining proliferation (% of control), lower = more inhibition",[11],0.0422% [at 57.5 µM]
same,Potency,[5],inactive
same,Potency,[6],inactive
same,Potency,[7],inactive
C#C[C@]1(O)CC[C@@H]2[C@H]3CCC4=CC(=O)CC[C@H]4[C@H]3C(=C)C[C@@]21CC,remaining parasite growth % (stronger effect = lower value),[9],38.1%
same,"activity, percent of control",[10],51.3%
same,"remaining proliferation (% of control), lower = more inhibition",[11],25.2%
same,"parasite growth, % of DMSO control",[1],22.9%
same,"parasite growth remaining, % of DMSO control (lower = more inhibition)",[2],82.2%
same,"parasite growth, % of control (lower = inhibition)",[3],66.9%
same,"growth, % of control",[4],44.4%
same,Potency,[5],inactive
same,Potency,[6],inactive
same,Potency,[7],inactive
CN(C)CCCSc1ccccc1NC(=O)/C=C/c1ccccc1,max response,[8],-4.09% (inactive)
same,Potency,[5],inactive
same,Potency,[6],inactive
CCCc1nc(C(C)(C)O)c(C(=O)OCc2oc(=O)oc2C)n1Cc1ccc(-c2ccccc2-c2nn[nH]n2)cc1,max response,[8],48.2% (inactive)
same,Potency,[5],inactive
same,Potency,[6],inactive
CN(C)CCOc1ccc(/C(=C(/CCCl)c2ccccc2)c2ccccc2)cc1,max response,[8],7.93% (inactive)
same,Potency,[5],inactive
same,Potency,[6],inactive
CC(CN1c2ccccc2Sc2cccnc21)N(C)C (stereo not drawn),max response,[8],4.99% (inactive)
same,Potency,[5],inactive
same,Potency,[6],inactive
CN1C(C(=O)Nc2ccccn2)C(=O)c2sc(Cl)cc2S1(=O)=O (stereo not drawn),max response,[8],11.6% (inactive)
same,Potency,[5],inactive
same,Potency,[6],inactive
CCN(CC)CCOc1ccc2nc(N(C)C)sc2c1,max response,[8],-4.7% (inactive)
same,Potency,[5],inactive
same,Potency,[6],inactive
O=C(c1cc2ccccc2o1)N1CCN(Cc2ccccc2)CC1,max response,[8],7.29% (inactive)
same,Potency,[5],inactive
same,Potency,[6],inactive
O=c1n(CC2CO2)c(=O)n(CC2CO2)c(=O)n1CC1CO1 (stereo not drawn),max response,[12],-19.7% (inactive) and -11.1% (inactive)
same,max response,[8],6.57% (inactive)
same,max response,[13],-25.2% (inactive) and -21.7% (inactive)
same,outcome,[14],inactive
same,Potency,[5],inactive
same,Potency,[6],inactive
Cc1c(N)nc([C@H](CC(N)=O)NC[C@H](N)C(N)=O)nc1C(=O)N[C@H](C(=O)N[C@H](C)[C@@H](O)[C@H](C)C(=O)N[C@H](C(=O)NCCc1nc(-c2nc(C(=O)NCCCCN=C(N)N)cs2)cs1)[C@@H](C)O)[C@@H](O[C@@H]1O[C@@H](CO)[C@@H](O)[C@H](O)[C@@H]1O[C@H]1O[C@H](CO)[C@@H](O)[C@H](OC(N)=O)[C@@H]1O)c1cnc[nH]1,remaining parasite growth % (stronger effect = lower value),[9],83.7%
same,"activity, percent of control",[10],82.1%
same,"remaining proliferation (% of control), lower = more inhibition",[11],67.1%
same,Potency,[5],inactive
same,Potency,[6],inactive
same,Potency,[7],inactive
